# Experiments:
# [1] = molecular target: Tyrosine-protein kinase CSK (Homo sapiens) (UniProt P41240); conditions: at 1 µM;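 further: each value is an averaged inhibition reading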
# [2] = molecular target: T1, Discoidin domain-containing receptor 2 (Homo sapiens) (UniProt Q16832); conditions: at 0.1 µM
# T1 sequence (whole entry): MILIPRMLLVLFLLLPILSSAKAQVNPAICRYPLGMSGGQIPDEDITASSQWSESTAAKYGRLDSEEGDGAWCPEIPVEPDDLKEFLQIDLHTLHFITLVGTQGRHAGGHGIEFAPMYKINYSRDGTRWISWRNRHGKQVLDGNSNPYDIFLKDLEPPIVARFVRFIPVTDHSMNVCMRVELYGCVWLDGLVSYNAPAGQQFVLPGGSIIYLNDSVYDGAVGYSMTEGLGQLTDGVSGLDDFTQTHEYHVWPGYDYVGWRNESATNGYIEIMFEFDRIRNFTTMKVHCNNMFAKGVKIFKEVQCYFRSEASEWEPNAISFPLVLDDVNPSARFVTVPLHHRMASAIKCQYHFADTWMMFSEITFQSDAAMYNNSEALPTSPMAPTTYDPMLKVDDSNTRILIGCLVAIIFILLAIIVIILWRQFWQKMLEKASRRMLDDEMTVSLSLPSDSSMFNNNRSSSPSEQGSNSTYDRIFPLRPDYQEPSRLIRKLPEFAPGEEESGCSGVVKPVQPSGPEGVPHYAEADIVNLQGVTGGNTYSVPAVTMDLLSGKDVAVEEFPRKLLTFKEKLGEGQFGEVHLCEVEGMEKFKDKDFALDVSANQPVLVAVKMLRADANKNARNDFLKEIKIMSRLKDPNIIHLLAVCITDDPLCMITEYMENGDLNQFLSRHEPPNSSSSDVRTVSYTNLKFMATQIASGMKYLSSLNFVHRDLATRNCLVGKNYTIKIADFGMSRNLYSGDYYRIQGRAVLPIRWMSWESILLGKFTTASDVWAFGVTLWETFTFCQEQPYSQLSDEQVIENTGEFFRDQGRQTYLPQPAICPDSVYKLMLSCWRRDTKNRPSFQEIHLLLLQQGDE
# [3] = molecular target: T1, Discoidin domain-containing receptor 2 (Homo sapiens); conditions: at 1 µM
# [4] = molecular target: Epidermal growth factor receptor (Homo sapiens) (UniProt P00533); conditions: at 0.1 µM
# Chain of Epidermal growth factor receptor (Homo sapiens) (P00533 whole entry): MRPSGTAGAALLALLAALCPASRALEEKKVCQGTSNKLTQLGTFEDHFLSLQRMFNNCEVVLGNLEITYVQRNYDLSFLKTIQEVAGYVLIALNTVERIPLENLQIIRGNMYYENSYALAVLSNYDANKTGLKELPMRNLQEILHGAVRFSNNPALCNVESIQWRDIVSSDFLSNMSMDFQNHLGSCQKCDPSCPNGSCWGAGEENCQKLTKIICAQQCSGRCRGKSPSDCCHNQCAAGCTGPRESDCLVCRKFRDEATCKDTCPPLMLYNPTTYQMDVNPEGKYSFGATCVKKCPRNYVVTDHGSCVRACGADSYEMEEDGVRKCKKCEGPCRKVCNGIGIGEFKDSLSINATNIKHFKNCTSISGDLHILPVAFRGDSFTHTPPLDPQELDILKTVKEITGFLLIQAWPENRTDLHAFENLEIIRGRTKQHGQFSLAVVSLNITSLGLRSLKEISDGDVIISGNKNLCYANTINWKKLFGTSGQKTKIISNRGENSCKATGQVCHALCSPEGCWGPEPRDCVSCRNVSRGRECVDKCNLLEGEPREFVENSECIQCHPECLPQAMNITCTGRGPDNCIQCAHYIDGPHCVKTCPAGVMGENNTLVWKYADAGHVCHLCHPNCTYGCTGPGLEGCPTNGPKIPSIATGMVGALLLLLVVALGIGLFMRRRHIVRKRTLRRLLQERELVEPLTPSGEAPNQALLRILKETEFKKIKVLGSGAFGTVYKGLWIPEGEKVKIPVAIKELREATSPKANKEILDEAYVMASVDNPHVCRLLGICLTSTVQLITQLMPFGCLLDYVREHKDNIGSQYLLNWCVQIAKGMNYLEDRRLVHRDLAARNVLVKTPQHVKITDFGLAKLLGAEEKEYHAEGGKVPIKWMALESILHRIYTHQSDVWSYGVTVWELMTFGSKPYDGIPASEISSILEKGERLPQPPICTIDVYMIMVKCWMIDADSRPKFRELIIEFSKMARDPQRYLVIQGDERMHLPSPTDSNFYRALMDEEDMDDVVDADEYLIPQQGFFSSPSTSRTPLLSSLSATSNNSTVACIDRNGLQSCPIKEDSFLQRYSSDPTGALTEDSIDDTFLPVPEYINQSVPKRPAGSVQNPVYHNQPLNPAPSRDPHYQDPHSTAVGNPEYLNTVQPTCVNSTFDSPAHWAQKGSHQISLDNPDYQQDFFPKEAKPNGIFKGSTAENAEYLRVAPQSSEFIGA
# [5] = molecular target: Epidermal growth factor receptor (Homo sapiens) (UniProt P00533); conditions: at 1 µM
# [6] = system: Epidermal growth factor receptor (Homo sapiens), P00533 [L858R]; conditions: at 0.1 µM
# Chain of Epidermal growth factor receptor (Homo sapiens), P00533 [L858R] (P00533 whole entry L858R): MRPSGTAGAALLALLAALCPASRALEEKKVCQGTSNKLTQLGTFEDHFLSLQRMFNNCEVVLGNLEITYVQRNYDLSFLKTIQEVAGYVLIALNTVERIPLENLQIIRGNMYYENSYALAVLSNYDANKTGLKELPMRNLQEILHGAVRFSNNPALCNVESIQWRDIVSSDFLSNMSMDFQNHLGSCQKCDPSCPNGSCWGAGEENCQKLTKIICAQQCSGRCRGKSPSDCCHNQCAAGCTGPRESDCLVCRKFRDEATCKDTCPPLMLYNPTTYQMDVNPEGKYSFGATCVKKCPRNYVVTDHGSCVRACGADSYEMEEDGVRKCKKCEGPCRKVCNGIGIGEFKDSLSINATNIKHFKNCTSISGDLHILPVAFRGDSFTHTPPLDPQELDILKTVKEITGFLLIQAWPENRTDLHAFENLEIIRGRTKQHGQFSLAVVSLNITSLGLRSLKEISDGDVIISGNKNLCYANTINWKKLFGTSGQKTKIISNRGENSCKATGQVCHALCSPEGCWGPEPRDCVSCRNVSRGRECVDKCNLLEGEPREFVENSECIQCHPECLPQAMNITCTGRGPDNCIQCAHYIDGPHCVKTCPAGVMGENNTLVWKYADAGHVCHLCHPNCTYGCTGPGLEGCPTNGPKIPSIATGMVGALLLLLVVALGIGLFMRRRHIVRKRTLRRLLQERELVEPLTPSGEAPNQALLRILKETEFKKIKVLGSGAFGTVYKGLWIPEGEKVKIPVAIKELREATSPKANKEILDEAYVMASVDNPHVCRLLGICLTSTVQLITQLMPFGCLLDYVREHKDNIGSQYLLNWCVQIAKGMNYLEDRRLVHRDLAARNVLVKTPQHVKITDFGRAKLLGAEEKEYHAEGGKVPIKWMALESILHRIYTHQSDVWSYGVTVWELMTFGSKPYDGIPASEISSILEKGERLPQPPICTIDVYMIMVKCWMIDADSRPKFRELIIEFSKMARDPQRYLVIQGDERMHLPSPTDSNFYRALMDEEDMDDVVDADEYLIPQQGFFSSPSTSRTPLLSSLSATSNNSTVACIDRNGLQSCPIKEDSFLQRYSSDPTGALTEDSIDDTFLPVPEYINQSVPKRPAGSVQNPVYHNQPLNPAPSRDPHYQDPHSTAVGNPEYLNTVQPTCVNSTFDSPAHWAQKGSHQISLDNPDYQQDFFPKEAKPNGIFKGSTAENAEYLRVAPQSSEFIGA
# [7] = system: Epidermal growth factor receptor (Homo sapiens), P00533 [L858R]; conditions: at 1 µM
# [8] = system: Epidermal growth factor receptor (Homo sapiens), P00533 [L861Q]; conditions: at 0.1 µM
# [9] = system: Epidermal growth factor receptor (Homo sapiens), P00533 [L861Q]; conditions: at 1 µM
# [10] = system: Epidermal growth factor receptor (Homo sapiens), P00533 [T790M]; conditions: at 0.1 µM
# Chain of Epidermal growth factor receptor (Homo sapiens), P00533 [T790M] (P00533 whole entry T790M): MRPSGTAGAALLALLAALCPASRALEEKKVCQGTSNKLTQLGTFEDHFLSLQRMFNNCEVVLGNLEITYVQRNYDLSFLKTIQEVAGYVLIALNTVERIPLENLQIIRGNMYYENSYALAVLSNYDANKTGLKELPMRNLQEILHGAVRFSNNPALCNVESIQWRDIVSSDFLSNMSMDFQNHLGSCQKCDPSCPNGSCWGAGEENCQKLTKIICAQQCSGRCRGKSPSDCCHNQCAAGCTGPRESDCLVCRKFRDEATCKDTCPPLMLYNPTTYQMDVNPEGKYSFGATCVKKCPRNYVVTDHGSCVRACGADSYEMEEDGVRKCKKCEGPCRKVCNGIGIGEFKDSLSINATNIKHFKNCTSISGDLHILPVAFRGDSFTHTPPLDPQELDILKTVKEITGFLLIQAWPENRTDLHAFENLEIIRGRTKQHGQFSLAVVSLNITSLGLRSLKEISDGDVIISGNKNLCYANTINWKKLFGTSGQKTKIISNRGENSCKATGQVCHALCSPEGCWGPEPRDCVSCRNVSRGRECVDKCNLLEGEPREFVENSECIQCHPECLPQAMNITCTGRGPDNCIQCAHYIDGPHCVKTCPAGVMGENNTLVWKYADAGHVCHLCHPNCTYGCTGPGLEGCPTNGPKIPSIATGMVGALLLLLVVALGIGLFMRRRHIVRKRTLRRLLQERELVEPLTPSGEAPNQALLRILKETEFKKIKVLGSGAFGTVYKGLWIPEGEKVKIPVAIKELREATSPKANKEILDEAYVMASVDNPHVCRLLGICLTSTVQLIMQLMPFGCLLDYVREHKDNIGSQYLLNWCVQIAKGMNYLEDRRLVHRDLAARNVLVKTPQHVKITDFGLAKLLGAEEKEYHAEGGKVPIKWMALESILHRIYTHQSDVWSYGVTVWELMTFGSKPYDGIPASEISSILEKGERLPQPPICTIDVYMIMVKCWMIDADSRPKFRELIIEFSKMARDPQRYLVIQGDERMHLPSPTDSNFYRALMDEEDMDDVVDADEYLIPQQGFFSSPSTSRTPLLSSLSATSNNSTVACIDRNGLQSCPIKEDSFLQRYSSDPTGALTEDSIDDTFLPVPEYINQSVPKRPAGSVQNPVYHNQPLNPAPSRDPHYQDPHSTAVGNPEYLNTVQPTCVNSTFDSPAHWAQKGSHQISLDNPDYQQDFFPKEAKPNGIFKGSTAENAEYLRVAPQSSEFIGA
# [11] = system: Epidermal growth factor receptor (Homo sapiens), P00533 [T790M]; conditions: at 1 µM
# [12] = system: Epidermal growth factor receptor (Homo sapiens), P00533 [L858R,T790M]; conditions: at 0.1 µM
# [13] = system: Epidermal growth factor receptor (Homo sapiens), P00533 [L858R,T790M]; conditions: at 1 µM
# [14] = molecular target: Ephrin type-A receptor 2 (Homo sapiens) (UniProt P29317); conditions: at 0.1 µM
# [15] = molecular target: Ephrin type-A receptor 2 (Homo sapiens) (UniProt P29317); conditions: at 1 µM
# [16] = molecular target: T2, Ephrin type-A receptor 3 (Homo sapiens) (UniProt P29320); conditions: at 0.1 µM
# T2 sequence (whole entry): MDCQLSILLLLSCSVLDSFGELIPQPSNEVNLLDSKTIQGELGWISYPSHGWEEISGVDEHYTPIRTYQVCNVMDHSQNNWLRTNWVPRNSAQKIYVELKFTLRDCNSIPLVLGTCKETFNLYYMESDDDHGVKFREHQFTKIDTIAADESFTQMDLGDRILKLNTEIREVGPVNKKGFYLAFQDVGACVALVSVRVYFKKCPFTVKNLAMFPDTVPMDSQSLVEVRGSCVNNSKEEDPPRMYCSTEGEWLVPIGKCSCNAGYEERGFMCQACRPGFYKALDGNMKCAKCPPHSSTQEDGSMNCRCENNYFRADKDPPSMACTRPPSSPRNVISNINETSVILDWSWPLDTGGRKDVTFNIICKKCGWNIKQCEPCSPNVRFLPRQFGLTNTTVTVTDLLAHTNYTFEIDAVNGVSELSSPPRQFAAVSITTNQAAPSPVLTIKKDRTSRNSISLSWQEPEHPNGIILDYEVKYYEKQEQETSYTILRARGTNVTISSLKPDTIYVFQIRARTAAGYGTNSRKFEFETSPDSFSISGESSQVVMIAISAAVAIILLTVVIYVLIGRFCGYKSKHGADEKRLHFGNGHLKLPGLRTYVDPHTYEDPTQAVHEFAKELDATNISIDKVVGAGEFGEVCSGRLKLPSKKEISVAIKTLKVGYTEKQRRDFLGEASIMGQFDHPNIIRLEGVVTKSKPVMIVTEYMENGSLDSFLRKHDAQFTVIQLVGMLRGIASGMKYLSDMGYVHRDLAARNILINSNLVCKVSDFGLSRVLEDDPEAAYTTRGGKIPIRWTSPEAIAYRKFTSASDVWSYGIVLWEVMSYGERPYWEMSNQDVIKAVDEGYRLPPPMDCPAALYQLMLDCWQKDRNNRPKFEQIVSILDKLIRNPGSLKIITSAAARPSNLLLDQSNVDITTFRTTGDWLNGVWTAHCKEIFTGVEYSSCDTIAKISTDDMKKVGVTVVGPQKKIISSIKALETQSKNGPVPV
# [17] = molecular target: T2, Ephrin type-A receptor 3 (Homo sapiens); conditions: at 1 µM
# [18] = molecular target: Ephrin type-A receptor 4 (Homo sapiens) (UniProt P54764); conditions: at 0.1 µM
# Chain of Ephrin type-A receptor 4 (Homo sapiens) (P54764 whole entry): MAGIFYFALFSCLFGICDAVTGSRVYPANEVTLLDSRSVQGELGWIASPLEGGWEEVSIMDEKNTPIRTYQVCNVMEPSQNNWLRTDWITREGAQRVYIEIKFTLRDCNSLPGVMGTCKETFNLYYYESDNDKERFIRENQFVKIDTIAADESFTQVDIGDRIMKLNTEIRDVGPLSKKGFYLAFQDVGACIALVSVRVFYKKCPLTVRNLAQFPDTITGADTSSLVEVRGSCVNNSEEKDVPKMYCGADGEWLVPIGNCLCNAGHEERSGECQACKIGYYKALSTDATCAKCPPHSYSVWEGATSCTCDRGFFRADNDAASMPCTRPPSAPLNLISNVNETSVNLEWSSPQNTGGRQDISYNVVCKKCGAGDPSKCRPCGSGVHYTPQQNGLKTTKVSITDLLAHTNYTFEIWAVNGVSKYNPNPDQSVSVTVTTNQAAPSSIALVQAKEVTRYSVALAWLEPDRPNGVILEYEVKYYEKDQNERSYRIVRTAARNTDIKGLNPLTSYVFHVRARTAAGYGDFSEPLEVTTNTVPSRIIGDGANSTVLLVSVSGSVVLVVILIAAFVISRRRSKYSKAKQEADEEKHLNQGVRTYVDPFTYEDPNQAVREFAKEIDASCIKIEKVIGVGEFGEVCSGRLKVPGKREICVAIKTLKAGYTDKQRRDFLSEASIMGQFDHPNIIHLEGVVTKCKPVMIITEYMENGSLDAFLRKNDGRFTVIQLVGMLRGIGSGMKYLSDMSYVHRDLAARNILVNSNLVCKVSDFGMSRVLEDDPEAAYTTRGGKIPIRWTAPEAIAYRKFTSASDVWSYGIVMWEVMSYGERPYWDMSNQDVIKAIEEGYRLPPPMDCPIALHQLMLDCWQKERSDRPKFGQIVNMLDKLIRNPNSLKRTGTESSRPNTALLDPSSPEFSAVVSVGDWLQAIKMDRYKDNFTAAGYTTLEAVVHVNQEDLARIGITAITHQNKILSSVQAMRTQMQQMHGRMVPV
# [19] = molecular target: Ephrin type-A receptor 4 (Homo sapiens) (UniProt P54764); conditions: at 1 µM
# [20] = molecular target: T3, Ephrin type-B receptor 2 (Homo sapiens) (UniProt P29323); conditions: at 0.1 µM;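 further: reported as mean inhibition of EPHB2, from the GSK PKIS dataset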
# T3 sequence (whole entry): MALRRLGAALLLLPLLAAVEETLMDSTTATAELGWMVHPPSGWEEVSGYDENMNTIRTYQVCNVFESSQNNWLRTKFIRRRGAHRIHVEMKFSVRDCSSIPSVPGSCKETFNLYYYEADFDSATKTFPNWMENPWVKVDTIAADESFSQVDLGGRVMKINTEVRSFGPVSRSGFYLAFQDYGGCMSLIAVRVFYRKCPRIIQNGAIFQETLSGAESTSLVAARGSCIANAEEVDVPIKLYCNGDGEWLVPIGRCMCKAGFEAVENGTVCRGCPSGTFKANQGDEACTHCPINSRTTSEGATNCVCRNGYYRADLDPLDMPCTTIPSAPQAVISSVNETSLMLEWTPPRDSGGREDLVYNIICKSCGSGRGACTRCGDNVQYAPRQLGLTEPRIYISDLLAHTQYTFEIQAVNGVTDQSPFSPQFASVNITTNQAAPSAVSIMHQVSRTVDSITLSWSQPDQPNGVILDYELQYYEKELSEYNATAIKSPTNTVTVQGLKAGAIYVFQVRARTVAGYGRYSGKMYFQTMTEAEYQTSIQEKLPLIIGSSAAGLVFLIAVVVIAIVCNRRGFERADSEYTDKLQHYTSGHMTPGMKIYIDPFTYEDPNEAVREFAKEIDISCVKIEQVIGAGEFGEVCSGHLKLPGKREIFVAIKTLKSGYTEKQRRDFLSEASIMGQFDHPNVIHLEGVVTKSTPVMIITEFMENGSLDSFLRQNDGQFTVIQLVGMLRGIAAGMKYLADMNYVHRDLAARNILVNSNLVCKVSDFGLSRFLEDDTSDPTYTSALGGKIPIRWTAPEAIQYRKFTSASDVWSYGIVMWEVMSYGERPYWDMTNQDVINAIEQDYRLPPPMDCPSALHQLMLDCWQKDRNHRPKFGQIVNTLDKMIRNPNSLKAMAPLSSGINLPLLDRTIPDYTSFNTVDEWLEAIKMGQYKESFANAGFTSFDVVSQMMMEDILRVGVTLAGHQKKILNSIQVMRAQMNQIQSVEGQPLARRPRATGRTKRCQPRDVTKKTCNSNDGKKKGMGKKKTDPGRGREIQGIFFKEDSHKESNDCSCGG
# Chain of Tyrosine-protein kinase CSK (Homo sapiens) (P41240 2-450 limits assumed): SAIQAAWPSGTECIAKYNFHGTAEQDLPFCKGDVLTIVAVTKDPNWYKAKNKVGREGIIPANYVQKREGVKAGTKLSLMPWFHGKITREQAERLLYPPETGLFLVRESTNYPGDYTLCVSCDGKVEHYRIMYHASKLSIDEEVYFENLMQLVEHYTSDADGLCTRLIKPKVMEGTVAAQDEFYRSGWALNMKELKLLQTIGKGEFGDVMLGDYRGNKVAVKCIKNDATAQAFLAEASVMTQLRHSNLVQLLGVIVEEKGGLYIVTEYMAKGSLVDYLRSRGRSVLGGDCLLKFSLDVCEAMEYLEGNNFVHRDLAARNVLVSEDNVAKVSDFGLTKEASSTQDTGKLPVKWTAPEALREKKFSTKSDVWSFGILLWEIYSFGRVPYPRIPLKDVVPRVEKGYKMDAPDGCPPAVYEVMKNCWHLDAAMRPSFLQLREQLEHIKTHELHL
Structure (SMILES),inhibition [1],inhibition [2],inhibition [3],inhibition [4],inhibition [5],inhibition [6],inhibition [7],inhibition [8],inhibition [9],inhibition [10],inhibition [11],inhibition [12],inhibition [13],inhibition [14],inhibition [15],inhibition [16],inhibition [17],inhibition [18],inhibition [19],inhibition [20]
COc1ccc(C2=C(N3CCc4ccccc43)C(=O)NC2=O)cc1,9.3%,1.75%,1.87%,1.18%,3.59%,7.35%,7.13%,4.49%,6.05%,3.62%,2.96%,1.12%,2.08%,2.52%,0.56%,7.52%,5.91%,10.6%,12.4%,11%
COc1cccc(-n2cnc3c(N/N=C/c4ccncc4)ncnc32)c1,7.17%,-0.19%,1.99%,2.02%,8.31%,5.72%,30.8%,1.61%,10.6%,-0.92%,5.78%,-1.35%,6.65%,-0.82%,0.55%,-3.39%,-0.79%,3.18%,25.6%,2.42%
O=C(Nc1ccc(Oc2ccc3[nH]c(NC(=O)c4ccccc4)nc3c2)cc1)Nc1cc(C(F)(F)F)ccc1F,11.7%,24.4%,78.7%,-0.35%,1.11%,7.18%,6.93%,2.47%,3.54%,2.22%,5.49%,1.07%,2.34%,2.75%,26%,4.22%,8.94%,13.4%,64.2%,13.7%
Cc1nnc(-c2ccc(C)c(-c3ccc(C(=O)NCc4ccc(Cl)cc4)cc3)c2)o1,5.62%,0.22%,-0.21%,-3.58%,-0.27%,1.36%,2.71%,2.71%,1.09%,0.7%,3.59%,1.86%,2.04%,-3.78%,-3.32%,-0.26%,-1.93%,6.29%,5.1%,2.73%
Fc1ccc(-c2ncn(C3CCNCC3)c2-c2ccnc(Oc3ccc(F)c(F)c3)n2)cc1,2.38%,1.67%,2.09%,-3.12%,-0.79%,1.05%,7.57%,3.65%,4.21%,1.53%,1.67%,2.65%,1.47%,-2.47%,-2.72%,-1.56%,0.81%,6.95%,9.68%,6.59%
CN1CCN(CCCNc2nc3ccc(Oc4ccc(NC(=O)Nc5cc(C(F)(F)F)ccc5F)cc4)cc3[nH]2)CC1,-3.31%,73.9%,83.6%,-3.44%,0.24%,1%,0.13%,0.67%,-4.02%,0.51%,-2.83%,-0.44%,-4.26%,-3.26%,2.37%,-0.6%,-0.47%,6.02%,25.9%,9.54%

# — ChEMBL document CHEMBL1961873, “Compounds: GSK PKIS; Assays: Nanosyn kinase panel” (2012)
